# TSHR agonist: qHTS Assay for Agonists of the Thyroid Stimulating Hormone Receptor; AID 926, 2007; HEK293-CNG-TSHR cells (CNG channel as cAMP sensor), membrane potential dye, cAMP; Potency, µM (series often up to 57.1 µM), for the others: at the highest dose activation, usual class: activators; hit rate 0.48% among 73,000; active means well fitted activation curve with a large enough effect in the main read-out, with a control signal flat, not every such curve was filed as active; inconclusive means small, poorly fitted or top-dose-only effect, or a change in a side signal; inactive means no such curve, though single readings can be large or run the other way; % of control where 0% means no effect;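 further: the control signal comes from parental cells without the receptor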
# Target sequence (P16473 whole entry, looked up): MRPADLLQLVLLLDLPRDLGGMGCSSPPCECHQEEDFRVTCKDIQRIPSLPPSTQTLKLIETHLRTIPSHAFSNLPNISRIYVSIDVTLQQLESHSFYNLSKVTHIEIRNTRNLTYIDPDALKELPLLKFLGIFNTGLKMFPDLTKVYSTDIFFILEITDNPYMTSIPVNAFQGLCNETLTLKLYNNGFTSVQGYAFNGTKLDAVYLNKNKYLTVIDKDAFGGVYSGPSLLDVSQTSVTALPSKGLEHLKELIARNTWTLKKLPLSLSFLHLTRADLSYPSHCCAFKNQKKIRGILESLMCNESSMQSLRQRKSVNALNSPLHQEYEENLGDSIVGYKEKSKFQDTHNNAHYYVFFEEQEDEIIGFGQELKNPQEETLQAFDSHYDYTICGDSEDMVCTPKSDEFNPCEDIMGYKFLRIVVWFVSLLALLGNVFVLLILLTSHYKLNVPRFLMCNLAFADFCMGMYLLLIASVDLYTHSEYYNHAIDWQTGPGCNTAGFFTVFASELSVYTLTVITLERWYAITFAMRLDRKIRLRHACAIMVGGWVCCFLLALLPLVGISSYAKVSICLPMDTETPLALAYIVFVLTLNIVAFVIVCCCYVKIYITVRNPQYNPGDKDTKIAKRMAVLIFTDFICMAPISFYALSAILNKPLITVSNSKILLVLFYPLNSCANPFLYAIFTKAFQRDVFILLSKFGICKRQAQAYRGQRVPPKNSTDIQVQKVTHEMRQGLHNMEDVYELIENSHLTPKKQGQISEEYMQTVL
#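 HEK 293 cells stably expressing TSHR and a modified CNG channel, with CNG-only parental cells as counterscreen, were preloaded 60 min at room temperature with membrane potential dye containing 100 uM RO 20-1724. Compound exposure was 30 min, and depolarization was read as fluorescence at 590 nm.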
# Ub-GFP proteasome: Ubiquitin-GFP Assay; AID 526, 2006; Ubiquitin-GFP reporter cells, proteasome inhibition, GFP fluorescence; response scale: untreated = 0%, 10 µM MG-132 = 100%; Potency, µM (titrated, usually from 45.9 µM), for the others: at the top dose activation (GFP accumulation), actives largely listed as activators; 67,000 tested, under 10 active; active means well fitted activation curve with a large enough effect, not every such curve was filed as active; inconclusive means small, poorly fitted or top-dose-only effect, or another doubt; inactive means no such curve, though single readings can be large or run the other way
#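 Proteasome block read as GFP accumulation: ubiquitin(G76V)-GFP U2OS cells exposed to compound (2.9 nM–46 uM) for 4 hr at 37 C. Normalization used untreated cells as 0% and 10 uM MG-132 as 100%; concentration-response curves fitted.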
# HEK293 cAMP cs: qHTS Assay for Agonists of the Thyroid Stimulating Hormone Receptor: Activators of Intracellular cAMP Concentrations in Parental HEK 293 | Potency, µM (titrated, usually from 57.1 µM), without a hit: at the top dose activation, most hits filed as activators | hit rate 2.5% among 73,000 | parental HEK293 CNG cAMP sensor, membrane potential fluorescence; further: % of control where 0% means no effect; nearly all actives have a fitted effect of over 55% in size
#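 Parental HEK 293 cells stably expressing a cAMP-gated CNG channel were loaded with membrane potential dye containing 100 uM RO 20-1724 for 60 min. Compound added for 30 min; depolarization read as fluorescence intensity at 590 nm.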
# USP2a inh: qHTS Assay for Inhibitors of Ubiquitin-specific Protease USP2a; Ubiquitin carboxyl-terminal hydrolase 2 (Homo sapiens), O75604; hit rate 0.1% among 60,000; AID 927, 2007; Potency, µM (doses to about 38.3 µM), inactives show at the top dose activity change, negative = inhibition, hits mostly inhibitors; USP2a enzymatic assay, qHTS inhibition; further: nearly all actives have a fitted effect of over 60% in size
#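 Inhibition is measured in a cell-free coupled assay with 20 nM USP2 core, 20 nM Ub-PLA2 and 20 uM NBD C6-HPC, 2.5 h incubation. Activity normalized to NEM control.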
# GBA mod: Glucocerebrosidase; Lysosomal acid glucosylceramidase (Homo sapiens), P04062; purified enzyme, resorufin glucoside fluorescence (screen aimed at inhibitors), 20 min; Potency, µM; hit rate 1.1% among 48,000; in the data active means potency below about 15 µM; inconclusive means mostly about 16 µM to 33 µM;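 further: the screen sought inhibitors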
#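 Normal human glucocerebrosidase (0.2 nM final) was assayed with resorufin β-D-glucopyranoside (30 uM final) in 50mM citric acid/KH2PO4, 10mM sodium taurocholate, 0.01% tween-20, pH 5.9. Compounds were titrated; fluorescence (Ex 548, Em 600) read after 20 min at RT.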
# Bst PK mod: Pyruvate Kinase; purified pyruvate kinase, luminescence ATP production; ribose 5-phosphate activator present at AC10; Potency, µM; hit rate 1.2% among 51,000; in the data active means potency below about 11 µM; inconclusive means mostly about 12 µM to 25 µM;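 the screen sought inhibitors and activators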;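 further: scaled between full activation by ribose 5 phosphate and full inhibition by luteolin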
# Active calls of the source: *; i = inactive; ? = inconclusive; · = no result given; [ ] = another dose, or the depositor's remark. An excerpt weighted towards active compounds, which were near 4.1% of everything screened. Unless noted, the call rests on the fitted dose curve; in most records, active means well fitted curve in the direction sought with a large enough effect; inconclusive means small, poorly fitted or top-dose-only effect, or another doubt; inactive means no such curve, though single readings can be large; an effect the other way counts as inactive or inconclusive. Potency means the concentration at half of the fitted maximal effect.
SMILES,TSHR agonist,Ub-GFP proteasome,HEK293 cAMP cs,USP2a inh,GBA mod,Bst PK mod
CC(C)C(c1nnnn1C1CCCC1)N(C)C1CCCCC1 (centres undefined),?,-2%,20µM*,-4%,>77,>57
CC[C@]1(c2ncc[nH]2)Cc2ccccc2O1,?,0%,?,·,·,·
CC(C)C(c1nnnn1C1CCCCC1)N1CCc2ccccc2C1 (centres undefined),?,1%,5µM*,-1%,·,>57
Oc1ccc(N2CCN(c3ncnc4sc5c(c34)CCC5)CC2)cc1,·,3%,2%,28%,>77,·
Cc1cc(C)n(-c2nc3ccccc3nc2Nc2ccc3c(c2)OCO3)n1,27%,8%,1%,·,·,·
CC(C)(C)c1cc(C(F)(F)F)nc(SCCCNC(=O)c2ccco2)n1,25µM*,-5%,26%,-1%,?,>57
N#Cc1nc(COc2cccc(Cl)c2)oc1N1CCCC1,?,-6%,13µM*,·,·,·
O=C(Nc1ccc2c(c1)nc1n2CCSC1)c1ccco1,-16%,·,-18%,8%,·,4.6*
CCn1c(SCC(=O)N2CCCc3ccccc32)nc2cccnc21,1%,2%,6%,39%,>77,>57
Cc1nn(-c2ccccc2)c2sc(C(=O)N3CCc4ccccc4C3)cc12,?,2%,20µM*,?,>77,>57
O=C(NCc1ccc(F)cc1)C1CCN(C(=O)NCc2ccccc2)CC1,?,-5%,4µM*,-2%,>77,>57
CCC(C)(C)n1nnnc1C(c1ccc(C)cc1)N1CCCC1 (centres undefined),?,0%,25µM*,13%,>77,>57
NCC1OC(OC2C(N)CC(N)[C@@H](O)[C@@H]2OC2O[C@H](CO)[C@@H](O[C@@H]3OC(CN)C(O)C(O)C3N)C2O)C(N)C(O)C1O (some centres undefined),·,·,·,15%,·,·
CN1CCN(C(=O)CSc2nc(-c3cccs3)cc(-c3cccs3)c2C#N)CC1,9%,-3%,11%,26%,12*,i
CCOC(=O)c1cnc2c(C(=O)OC)cccc2c1NCc1ccco1,11%,2%,-1%,17%,>77,>11
CCN(CCCNC(=O)CCc1nc(-c2ccc(OC)cc2)no1)c1cccc(C)c1,13µM*,0%,18%,-8%,·,>57
CC[C@H](C)C(=O)O[C@@H]1CCC=C2C=C[C@H](C)[C@@H](CC[C@H]3C[C@@H](O)CC(=O)O3)[C@H]21,37%,-5%,11%,·,·,·
CC(=O)Nc1ccc(S(=O)(=O)Nc2ccc(NC(=O)c3ccco3)cc2)cc1,-6%,-6%,20%,-6%,11*,>57
Cc1c(C)c(C)c(CC2(C)CSC2)c(CC2(C)CSC2)c1C,1%[11.4 µM],6%[9.17 µM],-2%[11.4 µM],·,·,·
COc1ccc(NCc2c(O)ccc3ccccc23)cc1,-1%[11.4 µM],-5%[9.17 µM],-11%[11.4 µM],·,·,·
Nc1nc(-c2ccc(Cl)cc2)nn1C(=O)c1cccnc1,-3%,0%,1%,-1%,>77,i
O=[N+]([O-])c1ccc(CCO)cc1,?,·,-14%,·,·,·
Cc1ccc(C)n1-n1cnc2sc(-c3ccccc3)cc2c1=O,·,-3%,16%,12%,>77,>57
N#Cc1nc(-c2ccc(F)cc2)oc1N1CCCC1,·,·,·,·,·,9.5*
CNc1cc(C)nc(-n2nc(C)cc2C)n1,2%,6%,14%,12%,>77,>57
CCOC(=O)c1cnc(-n2nc(C)cc2C)nc1NCCc1ccccc1,?,-1%,25µM*,-11%,>77,?
COC(=O)[C@@H]1C[C@H]1[C@@H](NC(=O)c1ccccc1)c1ccccc1,?,·,25µM*,·,·,·
O=C(NCC12CC3CC(CC(C3)C1)C2)c1cc2n(n1)C(C(F)(F)F)CC(c1ccco1)N2 (centres undefined),-1%[11.4 µM],1%,-12%,34%,13*,>57

# Compound activity deposited in PubChem by National Center for Advancing Translational Sciences (NCATS).
